HIF-2a block: blocks HIF-2a reporter activity. 360,000 tested, 0.72% active. AID 624352. 786-0 RCC cells HIF-2a reporter, luciferase luminescence, overnight. inhibition, % at 18.8 µM;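 active means inhibition of the luminescence signal of 40% or more relative to plate controls, in a single-dose primary screen at 18.75 µM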
TROY NFkB inh: inhibitors of TROY-dependent NF-kB signaling; 360,000 tested, 0.98% active; Q293 LMP1-TROYcd NF-kB luciferase reporter, 4 h; inhibition, % at 10 µM;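 active means compounds whose plate-normalised and pattern-corrected inhibition of the luciferase reporter signal at the single screening dose is 50% or more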
TWEAK Fn14 block: blocks TWEAK-Fn14 interaction in a reporter cell assay; TWEAK-stimulated Fn14 reporter cells, luciferase luminescence, 8 h; inhibition, % at 10 µM; 360,000 tested, 2% active; AID 1159606; in the data active means inhibition above about 50%
Peg3 promoter: inhibitors of Peg3 promoter; HeLa PEG-Prom luciferase reporter, luminescence, overnight; inhibition, % at 20 µM; 360,000 tested, 1.7% active; AID 588405;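 active means inhibition of at least 50% at 20 µM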
TRPM1 prom inh: MITF TRPM1 promoter inhibition in SK-MEL-5 cells. SK-MEL-5 TRPM1 promoter luciferase, 24 h. inhibition, % at 12.5 µM. 330,000 tested, 0.83% active;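 active means mean inhibition across replicates of 60% or more, whatever share of single replicates reaches that level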
LMP1 NFkB inh: reduces LMP1-driven NF-kappaB luciferase signal; 350,000 tested, 0.69% active; inhibition, % at 12.5 µM; LMP1-induced NF-kappaB luciferase reporter cells, luminescence; in the data active means inhibition above about 41%;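 further: 0% = neutral control wells and 100% = reference inhibitor control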
Mdm2 MdmX conf: Mdm2/MdmX (human) interaction inhibition, confirmed. shares compounds with HIF-2a block. SaOS-2 split-luciferase Mdm2/MdmX complementation, luminescence. inhibition, % at 8 µM. 740 tested, 99% active;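 active means mean inhibition of the luminescence signal across two replicates at or above 26 percent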
Target sequence (O15151 whole entry, looked up): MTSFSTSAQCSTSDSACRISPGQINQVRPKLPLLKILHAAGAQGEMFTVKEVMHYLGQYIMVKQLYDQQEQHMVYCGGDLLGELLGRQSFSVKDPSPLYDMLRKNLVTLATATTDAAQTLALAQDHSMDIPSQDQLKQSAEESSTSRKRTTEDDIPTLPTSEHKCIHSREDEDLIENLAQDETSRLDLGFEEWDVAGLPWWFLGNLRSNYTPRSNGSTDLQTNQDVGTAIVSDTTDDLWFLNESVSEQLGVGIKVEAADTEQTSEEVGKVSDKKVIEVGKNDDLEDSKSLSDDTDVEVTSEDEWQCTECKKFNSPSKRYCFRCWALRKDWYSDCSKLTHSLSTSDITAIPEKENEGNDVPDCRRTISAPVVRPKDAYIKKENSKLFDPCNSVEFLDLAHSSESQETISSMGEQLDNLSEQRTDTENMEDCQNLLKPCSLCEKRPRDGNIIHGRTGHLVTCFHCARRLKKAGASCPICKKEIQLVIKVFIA
Target sequence (Q00987 whole entry, looked up): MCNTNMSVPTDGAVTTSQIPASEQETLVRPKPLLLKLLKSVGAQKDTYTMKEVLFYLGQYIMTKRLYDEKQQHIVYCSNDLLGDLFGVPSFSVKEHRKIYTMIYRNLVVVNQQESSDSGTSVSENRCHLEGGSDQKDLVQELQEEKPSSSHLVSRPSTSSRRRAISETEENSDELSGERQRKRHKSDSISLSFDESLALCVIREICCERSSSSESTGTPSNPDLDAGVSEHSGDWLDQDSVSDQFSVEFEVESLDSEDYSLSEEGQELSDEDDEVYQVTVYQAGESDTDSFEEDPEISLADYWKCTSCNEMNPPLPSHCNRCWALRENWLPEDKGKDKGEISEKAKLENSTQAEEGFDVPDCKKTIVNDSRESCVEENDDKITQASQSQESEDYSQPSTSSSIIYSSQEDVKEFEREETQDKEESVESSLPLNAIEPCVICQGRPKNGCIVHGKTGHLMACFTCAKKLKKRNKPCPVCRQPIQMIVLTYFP
HIF-2a inh conf: confirmation of HIF-2a inhibitors | shares compounds with HIF-2a block | 786-0 RCC cells, HIF-2a luciferase reporter luminescence, overnight | inhibition, % at 18.8 µM | 1,800 tested, 56% active | AID 651580;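 active means mean inhibition across four replicates of at least 40 percent at the single tested concentration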
HIF-1a counter: HIF-1a inhibition counter-screen for HIF-2a hits | 1,800 tested, 72% active | MiaPaCa-2 HIF-1a luciferase reporter, desferoxamine, overnight | inhibition, % at 18.8 µM | shares compounds with HIF-2a block;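 active means mean inhibition of the reporter signal across four replicates at the single tested dose of 50% or more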
An asterisk follows results filed as active; x = no result given. Most compounds without a hit are left out; they make up all but 4% or so of the library.

SMILES | HIF-2a block | TROY NFkB inh | TWEAK Fn14 block | Peg3 promoter | TRPM1 prom inh | LMP1 NFkB inh | HIF-2a inh conf | HIF-1a counter | others
COc1ccc(N2CCN(CCCNC(=O)CCCn3c(=O)[nH]c4ccsc4c3=O)CC2)cc1 | 11 | 4 | -6 | 14 | -1 | -3 | x | x
CCc1ccc(NC(=O)c2nc(S(=O)(=O)Cc3ccccc3)ncc2Cl)cc1 | 95* | 79* | 86* | 101* | 92* | 23 | 88* | 87* | Mdm2 MdmX conf=103*
O=c1c(CO)cc(CO)cc(CO)c1O | 0 | 3 | -23 | -11 | 1 | -10 | x | x
COc1ccc(C(=O)Nc2nc3ccccc3[nH]2)cc1 | 49* | 69* | 89* | 41 | 44 | 55* | 64* | 68*
O=C(N/C(=C\c1ccc([N+](=O)[O-])cc1)C(=O)N1CCCCC1)c1ccccc1 | 3 | 11 | 0 | 4 | -8 | -5 | x | x
CCN(CC)CC(=O)c1ccc(-c2ccccc2)cc1 | 46* | -13 | 16 | -7 | -3 | -3 | 7 | 28
CC(=O)N(C)C1=C(N2CCOCC2)C(=O)c2ccccc2C1=O | -26 | 32 | 74* | 83* | 89* | 30 | x | x | Mdm2 MdmX conf=75*
Cc1ccc(NC2=C(N3CCOCC3)C(=O)c3ccccc3C2=O)cc1 | -170 | -1 | 2 | -233 | 6 | 4 | x | x
CCOC(=O)Cc1csc(NC(=S)NC(=O)c2ccccc2)n1 | 85* | 10 | -20 | -11 | -1 | -4 | 87* | 43
COc1ccc(-n2cccc2C=O)cc1OC | 6 | -16 | -1 | 1 | 8 | 7 | x | x
Cn1cncc1C#Cc1c(C=O)[nH]c2ccccc12 | 43* | 8 | 6 | 46 | 62* | 6 | 38 | 88*
CC(C)(C)c1ccc(C(=O)Nc2ccc(CC(=O)O)cc2)o1 | 83* | 55* | 88* | 41 | 73* | 72* | 96* | 79*
C=C1CC2(CC(c3ccccc3)OC(c3ccccc3)C2)OC1=O (stereo not drawn) | 87* | 23 | 87* | 96* | 107* | -3 | 91* | 106*
Cc1c(N2C(=O)/C(=C\c3ccccc3O)SC2=S)c(=O)n(-c2ccccc2)n1C | 5 | -4 | 21 | 17 | 22 | -2 | x | x
CC(=O)CC1c2cc(F)ccc2C=C(c2ccsc2)N1c1ccc(C#Cc2cncn2C)cc1 (stereo not drawn) | 0 | -3 | 14 | x | x | x | x | x
COc1ccccc1N1CCN(C(=O)c2ccc(COc3cccc4c3OC(C)(C)C4)cc2)CC1 | -2 | 28 | 31 | 23 | 11 | 5 | x | x
CC(C)(C)C(=O)Cn1ncc(Cl)c(Cl)c1=O | 95* | 3 | 97* | 104* | 91* | 1 | -12 | 106*
Cc1cc(=O)n2c3ccccc3n(CC(O)CN3CCN(Cc4ccccc4)CC3)c2c1C#N (stereo not drawn) | 8 | -1 | 11 | 29 | -9 | 5 | x | x
CCCOc1ccc(F)cc1-c1cc(C(=O)NCc2cccs2)[nH]n1 | -5 | -16 | 21 | -2 | x | x | x | x
COc1ccc(C2c3ccc(O)cc3Oc3ncn4nc(-c5cccnc5)nc4c32)cc1OC (stereo not drawn) | 52* | 35 | 18 | 49 | 11 | 11 | 37 | 57*
CCCCCCCCC[n+]1cccc2c3ccccc3ccc21 | -45 | 44 | 32 | 113* | 93* | 48* | x | x | Mdm2 MdmX conf=101*
CCOC(=O)Cc1csc(NC(=S)NC(=O)c2ccc(C)cc2)n1 | 96* | 26 | 68* | 47 | -19 | -3 | 99* | 97*
COc1cc(C=C2C(=O)C=CC2=O)ccc1O | 84* | -1 | 11 | x | x | x | 99* | 95*
O=C(Nc1ccc(NC(=O)c2ccco2)cc1)c1ccc2c(c1)OCCO2 | 46* | 17 | 27 | -37 | 19 | -8 | 69* | 11
COc1ccc(C[C@H]2CN3C(=NC[C@@H]3C(C)C)N2CCNC(=O)CCC2CCCCC2)cc1 | -19 | 9 | -11 | 50 | -21 | -5 | x | x
SMILES | HIF-2a block | TROY NFkB inh | TWEAK Fn14 block | Peg3 promoter | TRPM1 prom inh | LMP1 NFkB inh | HIF-2a inh conf | HIF-1a counter | others
C=C(C)C(=O)Nc1ccc2c(c1)OCCOCCOCCO2 | 4 | 1 | 2 | 2 | 7 | -4 | x | x
c1ccc(CN2CCC(CNc3ncnc4ccccc34)C2)cc1 (stereo not drawn) | 19 | 25 | 10 | -11 | 8 | 21 | x | x
O=C(Nc1ccc2c(c1)OCCO2)c1cc2ccccc2o1 | -76 | 2 | 31 | -158 | -26 | 1 | x | x
Cc1ccccc1C(=O)N1CCN(c2ccc(NC(=O)c3ccc([N+](=O)[O-])o3)cc2)CC1 | 96* | 17 | 10 | 101* | 81* | -1 | 0 | 100*
CC(C)c1ccc(CC(=O)N2CCC2(C)C(=O)NCc2cccc3ccccc23)cc1 (stereo not drawn) | 16 | -13 | -5 | 27 | x | x | x | x
CCc1ccccc1C1C(=O)c2ccccc2C1=O | 6 | -19 | -22 | 3 | -9 | 9 | x | x
COc1ccc(C(C)=O)cc1COC(=O)Cc1cc(OC)c(OC)c(OC)c1 | 14 | 23 | 4 | 3 | 7 | 1 | x | x
OC(CN1CCC(Cc2ccccc2)CC1)c1ccccc1 (stereo not drawn) | 12 | -13 | -34 | 0 | 3 | 2 | x | x
Cc1c(C=O)c2cc(OCc3ccccc3)ccc2n1C | -281 | -54 | -40 | -232 | -75 | -23 | x | x
COc1cc(OC)c(C(=O)/C=C/c2ccc(OCc3ccccc3)c(OC)c2)c(OC)c1 | 46* | 11 | 35 | 48 | 4 | 4 | 32 | 39
COc1ccc(CNC(=O)COC(=O)CCCOc2ccc(Cl)cc2Cl)cc1 | 43* | 5 | 9 | 11 | 3 | -7 | 29 | 20
Clc1ccc(-n2ncc3c(N4CCCCCC4)ncnc32)cc1 | 66* | 92* | 105* | 24 | 71* | 41* | 84* | 102*
CC(=O)OC1CCC2(C)C(CCC3C4CC=C(C(C)=O)C4(C)OC(=O)CC32)C1 (stereo not drawn) | 66* | 43 | 102* | 111* | x | 79* | 62* | 105*
COCCN1CCn2c(nc3cc([N+](=O)[O-])ccc32)C1 | 69* | 89* | 94* | 1 | 11 | -1 | -32 | 2

Compound activity from PubChem BioAssay.
